This is an account of results in PubChem BioAssay (NCATS).

SMILES strings stand for the structures. Inconclusive results are not listed. Active and inactive are the calls of the source. Calls come from the whole dose curve; as a rule, active = well fitted curve in the direction sought with a large enough effect; inconclusive = small, poorly fitted or top-dose-only effect, or another doubt; inactive = no such curve, though single readings can be large; an effect the other way counts as inactive or inconclusive.

Experiment [1] is described as follows: qHTS of pediatric cancer cell lines to identify multiple opportunities for drug repurposing: Primary screen for SJ-GBM2 cells (AID 1347091). Note: potency is the fitted concentration of half-maximal effect. Conditions: SJ-GBM2 viability, CellTiter-Glo luminescence, 48 h; series mostly up to 46 µM. Summed up:
(§1)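 Viability measured as metabolically active cells via CellTiter-Glo luminescence following 48 hours of compound exposure, 11-point dilutions in confirmatory testing. 500-1,000 cells/well plated 5 hours before dosing; controls were DMSO and 2.3 µM bortezomib.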

A short description of experiment [2]: qHTS of pediatric cancer cell lines to identify multiple opportunities for drug repurposing: Primary screen for A673 cells (AID 1347092). Note: nearly all actives have a fitted effect of over 45% in size. Note: potency is the fitted concentration of half-maximal effect. Conditions: A673 Ewing sarcoma viability, CellTiter-Glo ATP luminescence, 48 h; series mostly up to 46 µM. Summed up: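 A673 cells (500-1,000 cells/well in growth media) were pre-incubated 5 h at 37 degrees C, then exposed to compounds for 48 h. Viability was read as CellTiter-Glo luminescence; concentration-response curves came directly from the primary screen.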

The nature of experiment [3]: qHTS of pediatric cancer cell lines to identify multiple opportunities for drug repurposing: Primary screen for SK-N-MC cells (AID 1347093). Note: potency is the fitted concentration of half-maximal effect. Conditions: SK-N-MC viability, CellTiter-Glo luminescence, 48 h; series mostly up to 46 µM. A digest of the protocol: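 Metabolically active cells were quantified by ATP-dependent luminescence (CellTiter-Glo, 15 min at room temperature) following 48 h treatment. Cells had been plated at 500-1,000 per well and settled for 5 h beforehand.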

Experiment [4] can be described thus: qHTS of pediatric cancer cell lines to identify multiple opportunities for drug repurposing: Primary screen for BT-37 cells (AID 1347094). Note: potency is the fitted concentration of half-maximal effect. The following applies: BT-37 viability, CellTiter-Glo luminescence, 48 h; series mostly up to 57.3 µM. Summed up:
(§2)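 Phenotypic viability qHTS, 48 h compound exposure, CellTiter-Glo luminescence read-out; multi-concentration dosing so that potency and efficacy derive directly from the primary screen's curves.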

A short description of experiment [5]: qHTS of pediatric cancer cell lines to identify multiple opportunities for drug repurposing: Primary screen for NB-EBc1 cells (AID 1347095). Note: potency is the fitted concentration of half-maximal effect. Conditions: NB-EBc1 neuroblastoma viability, CellTiter-Glo luminescence, 48 h; series mostly up to 46 µM. A digest of the protocol:
as §2

Experiment [6] in a line: qHTS of pediatric cancer cell lines to identify multiple opportunities for drug repurposing: Primary screen for U-2 OS cells (AID 1347096). Note: nearly all actives have a fitted effect of over 50% in size. Conditions: U-2 OS viability, CellTiter-Glo luminescence, 48 h; series mostly up to 46 µM. A digest of the protocol: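 Viability after 48 h compound treatment at 37C, 500-1,000 cells/well, read as ATP luminescence with CellTiter-Glo. Primary screens used 11-point (MIPE, 0.78 nM-46 µM) or 8-point (NPC, 0.59 nM-46 µM) final concentrations; follow-up screens used 11-point dilutions.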

Experiment [7] can be described thus: qHTS of pediatric cancer cell lines to identify multiple opportunities for drug repurposing: Primary screen for Saos-2 cells (AID 1347097). Note: nearly all actives have a fitted effect of over 40% in size. Note: potency is the fitted concentration of half-maximal effect. Conditions: Saos-2 viability, CellTiter-Glo ATP luminescence, 48 h; series mostly up to 46 µM. A digest of the protocol:
as §2

A short description of experiment [8]: qHTS of pediatric cancer cell lines to identify multiple opportunities for drug repurposing: Primary screen for NB1643 cells (AID 1347099). Note: nearly all actives have a fitted effect of over 50% in size. Note: potency is the fitted concentration of half-maximal effect. Conditions: NB1643 neuroblastoma viability, CellTiter-Glo luminescence, 48 h; series mostly up to 46 µM. Summed up: as §2
Experiment [9] is described as follows: qHTS of pediatric cancer cell lines to identify multiple opportunities for drug repurposing: Primary screen for SK-N-SH cells (AID 1347098). Note: nearly all actives have a fitted effect of over 65% in size. Note: potency is the fitted concentration of half-maximal effect. Conditions: SK-N-SH viability, CellTiter-Glo luminescence, 48 h; series mostly up to 57 µM. A digest of the protocol: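 Cells (500-1,000/well) rested 5 h, then received compounds for 48 h; metabolically active cells were measured by CellTiter-Glo luminescence. Final concentrations spanned up to 46 µM (MIPE, 11-point) or 0.59 nM-46 µM (NPC, 8-point) in primary screens, 11-point in follow-ups.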

A short description of experiment [10]: qHTS of pediatric cancer cell lines to identify multiple opportunities for drug repurposing: Primary screen for DAOY cells (AID 1347090). Note: nearly all actives have a fitted effect of over 55% in size. Conditions: DAOY medulloblastoma viability, CellTiter-Glo luminescence, 48 h; series mostly up to 46 µM. A digest of the protocol: as §1

Regarding `CCCCS(=O)(=O)N[C@@H](Cc1ccc(OCCCCC2CCNCC2)cc1)C(=O)O`, the Potency result in experiment [1], in experiment [2], in experiment [3], in experiment [4], in experiment [5] and in [6] was “inactive” each time. Also, the Potency result in experiment [7] and in [8] was “inactive” in each case.

`CN(C)/N=N/c1nc[nH]c1C(N)=O`: the Potency result in experiment [1], in experiment [2], in experiment [5], in experiment [7] and in experiment [9] was “inactive” throughout. For the same compound, the Potency in [3] is 2.66 µM (active).

As for `Oc1c(I)cc(Cl)c2cccnc12`, the Potency in [1] is 18.8 µM (active); in [2], 21.1 µM (active); in experiment [7], 21.1 µM (active); in experiment [9] it was 27.3 µM (active).

For `Oc1ccc(O)cc1`, the Potency entry in experiment [1], in experiment [4], in [6], in experiment [7] and in [9] was “inactive” each time. Further, the Potency in experiment [3] is 26.6 µM (active); in [5] it was 6.68 µM (active).

For the compound `C=C1C[C@H]2[C@@H]3C=C(C)C4=CC(=O)CC[C@]4(C)[C@H]3CC[C@]2(C)[C@@]1(OC(C)=O)C(C)=O`, the Potency result in experiment [1], in [2], in experiment [4], in experiment [5], in [6] and in [7] was “inactive” each time. Further, the Potency entry in [9] and in experiment [8] was “inactive” in each case.

As for `CCN1CCCC1=O`, the Potency result in experiment [1], in experiment [3], in [4], in experiment [5], in experiment [6] and in [7] was “inactive” each time. The Potency result in experiment [9] and in [8] was “inactive” throughout.

Take `Cc1ccc(C(=O)C(C)CN2CCCCC2)cc1` (stereo not given): the Potency result in [1], in experiment [2], in [3], in [4], in [7] and in [9] was “inactive” throughout. In [8], the Potency entry is “inactive”.

Consider `CC(=O)Oc1ccc2c(c1)CC[C@@H]1[C@@H]2CC[C@]2(C)[C@@H](O)CC[C@@H]12`, for which the Potency entry in experiment [10], in experiment [6] and in [8] was “inactive” throughout. Moreover, the Potency in experiment [7] was 23.7 µM (active).

For the compound `C[C@]12CC[C@H]3[C@@H](CCC4=CC(=O)CC[C@@]43C)[C@@H]1CC[C@@H]2C(=O)CO`, the Potency result in experiment [1], in [2], in experiment [3], in experiment [4], in experiment [6] and in experiment [7] was “inactive” throughout. The Potency result in experiment [9] and in experiment [8] was “inactive” each time.

With `COC(=O)[C@@H]1CC2=CC(=O)CC[C@]2(C)[C@@]23O[C@@H]2C[C@@]2(C)[C@@H](CC[C@@]24CCC(=O)O4)[C@H]13`, the Potency entry in experiment [1], in [2], in experiment [3], in experiment [4], in experiment [7] and in experiment [9] was “inactive” throughout. For the same compound, the Potency entry in [8] is “inactive”.

Turning to `COC(=O)CCc1ccc(OCC(O)CNC(C)C)cc1` (stereo not given), the Potency result in experiment [1], in [2], in [3], in [4], in experiment [6] and in [7] was “inactive” each time. For the same compound, the Potency result in [9] and in [8] was “inactive” throughout.

In the case of `C[C@@H]1C[C@H]2[C@@H]3CCC4=CC(=O)C=C[C@]4(C)[C@@]3(F)[C@@H](O)C[C@]2(C)[C@H]1C(=O)CO`, the Potency result in experiment [1], in experiment [2], in [3], in experiment [4], in experiment [5] and in experiment [6] was “inactive” in each case. The Potency entry in experiment [7], in experiment [9] and in [8] was “inactive” in each case.

Consider `Cc1ccnc(NS(=O)(=O)c2ccc(N)cc2)n1`, for which the Potency result in [1], in experiment [2], in experiment [3], in experiment [4], in experiment [5] and in experiment [6] was “inactive” each time. For the same compound, the Potency result in experiment [7], in experiment [9] and in experiment [8] was “inactive” each time.

Turning to `CCCCCCC[N+](CC)(CC)CCCCc1ccc(Cl)cc1`, the Potency in [1] was 10.6 µM (active); in experiment [2], 3.35 µM (active); in [3], 3.35 µM (active); in [4], 8.71 µM (active); in experiment [7], 6.68 µM (active); in experiment [9] it was 19.4 µM (active). The Potency in experiment [8] was 13.3 µM (active).

For the compound `Nc1ccc(C(=O)O)cc1`, the Potency entry in [1], in experiment [2], in [3], in experiment [4], in experiment [6] and in experiment [7] was “inactive” each time. Also, the Potency result in experiment [9] and in experiment [8] was “inactive” in each case.

`CCCCCCCCCCCCCCCC[N+](C)(C)CCN(Cc1ccc(OC)cc1)c1ncccn1`: the Potency in experiment [2] was 16.8 µM (active).

Consider `COc1cccc2c1C(=O)c1c(O)c3c(c(O)c1C2=O)C[C@@](O)(C(C)=O)C[C@@H]3O[C@H]1C[C@H](N)[C@H](O)[C@H](C)O1`, for which the Potency in [2] was 0.266 µM (active).
